AMA1 RON2 block – qHTS for Inhibitors of AMA1-RON; Towards Development of Antimalarial Drug Lead: Primary Screen; Plasmodium falciparum AMA1 (3D7) - RON2 peptide interaction; AlphaScreen AMA1-biotinylated RON2 peptide binding; Potency, µM (series often up to 58.2 µM), without a hit: at the top dose activity change, negative = inhibition, hits mostly inhibitors; hit rate 0.2% among 360,000; AID 720542, 2013;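 further: 0% = vehicle wells and -100% = peptide control; nearly all actives have a fitted effect of over 45% in size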
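AMA1 (3D7) with his tag at 25 nM final met compounds first, then biotinylated RON2 peptide at 25 nM; detection used donor plus acceptor beads, 10 µg/mL apiece, read by AlphaScreen after 30 min at room temperature.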
AmpC detergent – qHTS Inhibitors of AmpC Beta-Lactamase (assay with detergent); P00811; AmpC hydrolysis of nitrocefin, absorbance 480 nm, 0.01% Triton; Potency, µM (series often up to 114 µM), without a hit: at the top dose activity change, negative = inhibition, actives largely listed as inhibitors; hit rate 0.041% among 370,000; AID 485294, 2010;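 further: 0% = no-compound wells and -100% = no-enzyme wells; nearly all actives have a fitted effect of over 25% in size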
Target sequence (P00811 whole entry, looked up): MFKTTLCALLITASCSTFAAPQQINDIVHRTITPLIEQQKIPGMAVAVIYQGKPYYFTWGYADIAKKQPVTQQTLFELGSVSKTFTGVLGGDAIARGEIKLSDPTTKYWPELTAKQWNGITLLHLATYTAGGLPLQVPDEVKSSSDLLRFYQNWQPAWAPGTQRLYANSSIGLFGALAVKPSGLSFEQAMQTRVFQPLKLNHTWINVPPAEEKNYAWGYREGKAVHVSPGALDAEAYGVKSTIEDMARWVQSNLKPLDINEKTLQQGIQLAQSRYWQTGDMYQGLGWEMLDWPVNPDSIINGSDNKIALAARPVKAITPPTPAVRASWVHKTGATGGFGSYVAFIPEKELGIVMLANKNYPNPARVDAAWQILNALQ
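20 mM phosphate pH 7.0 + 0.01% (detergent screen) or 0.0001% Triton X-100; 5.3 nM AmpC reagent; cpd preinc 15 min RT; nitrocefin (800 uM stock) to start; A480 q20 s × 4 min; Activity was normalised to no-enzyme and no-compound control wells.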
Sm TGR inh – qHTS Assay for the Inhibitors of Schistosoma Mansoni Peroxiredoxins; Schistosoma mansoni thioredoxin glutathione reductase (TGR), Q962Y6; purified TGR, DTNB reduction, TNB absorbance 405 nm; Potency, µM (series often up to 114 µM), for inactives: top-dose activity change, negative = inhibition, actives largely listed as inhibitors; hit rate 3% among 360,000; further: nearly all actives have a fitted effect of over 60% in size
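TGR 20 nM + NADPH 100 uM (dispensed conc.), cpd preinc 15 min RT; start with NADPH (500 uM addition) then DTNB (15 mM addition). Kinetic TNB absorbance, 405 nm filter. Four-parameter Hill fit across titration.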
AmpC no deterg – qHTS Inhibitors of AmpC Beta-Lactamase (assay without detergent); Potency, µM (series often up to 57.1 µM), for inactives: top-dose activity change, negative = inhibition, hits mostly inhibitors; P00811; hit rate 0.52% among 330,000; AmpC nitrocefin hydrolysis, absorbance 480 nm, 0.0001% Triton; AID 485341, 2010;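 further: plate controls were no compound for no effect and no enzyme for full effect; nearly all actives have a fitted effect of over 20% in size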
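20 mM phosphate pH 7.0 + 0.01% (detergent screen) or 0.0001% Triton X-100; 5.3 nM AmpC reagent; cpd preinc 15 min RT; nitrocefin (800 uM stock) to start; A480 q20 s × 4 min; Activity was normalised to no-enzyme and no-compound control wells.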
FMDV antiviral – High Throughput Screening for Foot and Mouth Disease Virus Antivirals; FMDV antiviral cell-based qHTS; Potency, µM (highest dose often 57.9 µM), inactives show at the highest dose activity change, negative = inhibition, hits mostly inhibitors; hit rate 1.2% among 410,000; calls by dose curve; tested in HEK293T cells; further: read-out not given here; nearly all actives have a fitted effect of over 45% in size
Starred values were filed as active, the others as inactive. This is a sample that favours compounds with a hit; in the whole collection about 4.1% have one here. Unless noted, the call rests on the fitted dose curve; in most records, active means well fitted curve in the direction sought with a large enough effect; inconclusive means small, poorly fitted or top-dose-only effect, or another doubt; inactive means no such curve, though single readings can be large; an effect the other way counts as inactive or inconclusive. Unless noted, on the % scale 0 is the no-effect control and ±100 the full control effect; potency means the concentration at half of the fitted maximal effect.

For O=C(OCc1nnc(-c2ccc([N+](=O)[O-])cc2)o1)C1CC(=O)N(CCc2ccccc2)C1 (stereo not given) the results were AMA1 RON2 block -10.8%, AmpC detergent 3.5%, Sm TGR inh 89.1µM*, AmpC no deterg 45.6% and FMDV antiviral -2.6%.
For O=[N+]([O-])c1ccc(Sc2ccccn2)nc1 the results were AMA1 RON2 block 6.1%, AmpC detergent -5.2%, Sm TGR inh -19.1%, AmpC no deterg -7.5% and FMDV antiviral -1.9%.
`COc1ccccc1NC(=O)CN1CCN(CC(=O)Nc2ccc(F)cc2F)CC1` gave AMA1 RON2 block 7.2%, AmpC detergent 2.7%, Sm TGR inh -3.1%, AmpC no deterg -13.0% and FMDV antiviral 14.8%.
COc1ccc(CC(=O)NCC(c2cccs2)S(=O)(=O)c2ccc(F)cc2)cc1 (stereo not given) was read as AmpC detergent 2.6%, Sm TGR inh inconclusive and FMDV antiviral -18.7%.
`CC1(C)CC(=O)C(C=NCCN2CCN(C(=O)C34CC5CC(CC(C5)C3)C4)CC2)=C(O)C1` gave AMA1 RON2 block 42.7%, AmpC detergent 14.8%, Sm TGR inh 25.1µM*, AmpC no deterg 138.9% and FMDV antiviral -20.1%.
O=C(CCN1C(=O)/C(=C/c2ccco2)SC1=S)Nc1ccc(O)cc1C(=O)O was read as AMA1 RON2 block inconclusive, AmpC detergent inconclusive, Sm TGR inh inconclusive, AmpC no deterg -31.4% and FMDV antiviral 3.4%.
`CN1CCCN(C(=O)[C@@H]2C[C@@H](Sc3nc4ccccc4[nH]3)CN2Cc2ccc(OC(F)(F)F)cc2)CC1` gave FMDV antiviral -13.5%.
Screening CN(C)S(=O)(=O)c1ccc(C(=O)OCC(=O)NCc2ccco2)cc1 returned AMA1 RON2 block 17.0%, AmpC detergent 2.2%, Sm TGR inh 35.5µM*, AmpC no deterg -7.3% and FMDV antiviral 2.9%.
CN(C)c1cccc2c1c(NS(=O)(=O)c1cn(C)cn1)nn2C was read as AMA1 RON2 block 130.5%, AmpC detergent 2.9%, Sm TGR inh 50.1µM*, AmpC no deterg 33.3% and FMDV antiviral -4.3%.
`Cc1ccc(-c2nc3cc(C)ccc3o2)cc1` gave AMA1 RON2 block -0.7%, AmpC detergent 3.2%, Sm TGR inh 0.0%, AmpC no deterg -17.8% and FMDV antiviral 10µM*.
For CCn1nc(C)cc1-c1nnc(Sc2ncc([N+](=O)[O-])s2)n1C the results were AMA1 RON2 block -3.7%, AmpC detergent inconclusive, Sm TGR inh 0.282µM*, AmpC no deterg -39.9% and FMDV antiviral 28.2µM*.
For CCOC(=O)c1cc2occc2n1CC(=O)Nc1ccc(OC)cc1OC the results were AMA1 RON2 block -18.5%, AmpC detergent inconclusive, Sm TGR inh 20µM* and AmpC no deterg -13.2%.
CN(Cc1ccco1)C(=O)CN1C(=O)NC(c2ccccc2)(c2ccccc2)C1=O was read as AMA1 RON2 block -15.9%, AmpC detergent -7.1%, Sm TGR inh 35.5µM*, AmpC no deterg 8.9% and FMDV antiviral -19.7%.
Screening CCC1Oc2ccc(C)cc2N(CC(=O)NC2CCCCC2)C1=O (stereo not given) returned AMA1 RON2 block 31.1%, AmpC detergent -4.2%, Sm TGR inh -0.9%, AmpC no deterg -6.7% and FMDV antiviral -2.2%.
Screening CCOc1ccc(N(CC(=O)NCc2ccco2)S(=O)(=O)c2ccc(OC)c(OC)c2)cc1 returned AMA1 RON2 block 0.3%, AmpC detergent -1.1%, Sm TGR inh 31.6µM*, AmpC no deterg 52.7% and FMDV antiviral -12.8%.
For Cc1ccc(NC(=O)CCCn2c(=O)c3cccn3c3cccnc32)c(C)c1 the results were AmpC detergent -7.4%, Sm TGR inh -2.5% and FMDV antiviral 7.7%.
For CC(C)C[C@H]1CN(CCCC[C@H]2CNC(=O)C(=O)N2CCC2CCCCC2)C(=O)C(=O)N1CCC1CCCCC1 the results were AMA1 RON2 block 58.8% and FMDV antiviral 35.5µM*.
Cc1ccc(-c2nn3c(C)nnc3s2)cc1NC(=O)c1ccc(Br)o1 was read as AMA1 RON2 block -4.4%, AmpC detergent 1.2%, Sm TGR inh 50.1µM*, AmpC no deterg -0.4% and FMDV antiviral -23.6%.
Screening COc1cccc2c(=O)n(CC(=O)N3CCCc4ccccc43)ccc12 returned AMA1 RON2 block -2.9%, AmpC detergent inconclusive, Sm TGR inh -29.6%, AmpC no deterg 1.4% and FMDV antiviral -18.9%.
CN(C)c1ccc(CN2CCc3nc(N4CCN(c5ccccn5)CC4)ncc3C2)cc1 was read as AmpC detergent -2.9%, Sm TGR inh -26.9% and FMDV antiviral 7.94µM*.
For CN(C)c1ccc(C(=O)/C=C/c2ccccc2)cc1 the results were AMA1 RON2 block -14.1%, AmpC detergent 0.3%, Sm TGR inh 4.5%, AmpC no deterg -24.9% and FMDV antiviral 8.7%.
`Cc1ccccc1C1(CC(=O)N2CC3(C)CC2CC(C)(C)C3)CC(=O)N(Cc2cccnc2)C1=O` (stereo not given) gave FMDV antiviral 12.2%.
Screening N#CCC(=O)Nc1ncc(Cc2ccccc2Cl)s1 returned AMA1 RON2 block 106.8%, AmpC detergent -8.3%, Sm TGR inh inconclusive, AmpC no deterg 17.8µM* and FMDV antiviral -10.1%.
For COc1ccc(Nc2nc(N)nc(CSc3nc4cc(OC)ccc4s3)n2)cc1 the results were AmpC detergent -0.1%, Sm TGR inh 2.0% and FMDV antiviral inconclusive.
Screening CCCN(CCC)CCNC(=O)C1CCCN(S(=O)(=O)c2cccc3nsnc23)C1 (stereo not given) returned AmpC detergent 1.2%, Sm TGR inh 13.1% and FMDV antiviral -2.7%.
Screening COc1ccc(S(=O)(=O)Cc2ccc(C(=O)NCc3ccccc3)o2)cc1 returned AMA1 RON2 block -5.0%, AmpC detergent -6.6%, Sm TGR inh -25.8%, AmpC no deterg -11.5% and FMDV antiviral inconclusive.
C=C1c2cccc(O)c2C(O)=C2C(=O)[C@]3(O)C(O)=C(C(N)=O)C(=O)[C@@H](N(C)C)[C@@H]3[C@@H](O)[C@H]12 was read as AMA1 RON2 block 3.16µM*, AmpC detergent inconclusive, Sm TGR inh 35.5µM*, AmpC no deterg -31.9% and FMDV antiviral -28.0%.
Screening C#CCNC(=O)C1=C[C@H](C2CCCCC2)C[C@H](OCc2ccc(CO)cc2)O1 returned AMA1 RON2 block -4.8%, AmpC detergent 5.7%, Sm TGR inh 20µM*, AmpC no deterg 99.0% and FMDV antiviral 22.5%.
Screening CCCc1c(-c2ccccc2Br)ncn1Cc1ccccc1OC returned AMA1 RON2 block -25.2% and FMDV antiviral inconclusive.
`CCC(C)Sc1ccc(-c2nc3ccccn3c2NCc2ccccc2)cc1OC` (stereo not given) gave AMA1 RON2 block 11.7%, AmpC no deterg 0.8% and FMDV antiviral 39.8µM*.
O=C(NC1CC1)C1=C[C@H](C2CCCCC2)C[C@H](OCc2ccc(CO)cc2)O1 was read as AMA1 RON2 block -11.2%, AmpC detergent -5.0%, Sm TGR inh -4.5%, AmpC no deterg 126.9% and FMDV antiviral 2.8%.

High-throughput results: PubChem BioAssay, National Center for Advancing Translational Sciences (NCATS)
